Reference: PubChem BioAssay (Tox21)
Where “and” joins values, the source holds several entries; their conditions need not be identical. Identical values can stand only once. Results filed as inconclusive are left out. A structure can be active in one record and inactive in another. Calls of active or inactive are those of the source. Unless noted, calls follow the shape of the full dose curve.

Key:
[1] = Nuclear factor erythroid 2-related factor 2/antioxidant responsive element (Nrf2/ARE) small molecule agonists: luciferase reporter gene qHTS assay in human keratinocytes (AID 1919969); also: nearly all actives have a fitted effect of over 35% in size; also: potency is read from the fitted curve at half-maximal effect
[2] = biological target: Gonadotropin-releasing hormone receptor (Homo sapiens) (UniProt P30968); assay: Human gonadotropin-releasing hormone receptor (GnRHR) small molecule agonists, calcium flux assay in GnRHR-HEK293 cells (AID 1920063); also: nearly all actives have a fitted effect of over 35% in size; also: potency is read from the fitted curve at half-maximal effect
How it was run: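 Cells: HEK293 stably expressing human GnRHR. Steps: overnight (18 h) culture, 1 h calcium dye loading at 37 C, compound addition, kinetic fluorescence read at 480/540 nm. Each compound tested at 15 concentrations in triplicate.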

[3] = biological target: KiSS-1 receptor (Homo sapiens) (UniProt Q969F8); assay: Human kisspeptin (KISS1R) small molecule agonists, calcium flux assay in KISS1R-HEK293 cells (AID 1920064; active = well fitted activation curve with a large enough effect in the repeat runs)
How it was run: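 Cells plated and incubated 18 h; dye added, 1 h at 37 C; compounds in DMSO pinned in; signal read at 480/540 nm every second for 3 min. Each compound tested at 15 concentrations in triplicate.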

[4] = G protein-coupled receptor (GPCR) small molecule agonists, calcium flux assay: HEK293 wild type cell line counter screen (AID 1920065)
How it was run: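 Counter-screen of the Tox21 10K library for non-specific calcium release: dye-loaded cells received compounds in DMSO and were monitored by kinetic fluorescence (480/540 nm, 3 min). Fifteen concentrations, run in triplicate.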

[5] = p53 small molecule agonists, cell-based qHTS assay with human liver microsomes (AID 1963577);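 also: p53 response element beta-lactamase reporter cells with liver microsomes plus NADPH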
How it was run: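 Metabolically competent format: test substances, human liver microsomes and NADPH (both 0.5 mg/mL final) incubated with p53RE-bla cells 16 h at 37 C. Beta-lactamase reporter signal then quantified by fluorescence.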

[6] = p53 small molecule agonists, cell-based qHTS assay with rat liver microsomes (AID 1963578)
How it was run: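 Each plate received p53RE-bla cells, then compound, then rat liver microsomes and NADPH (both 0.5 mg/mL final). Plates were held 16 h at 37 C, and beta-lactamase activity was detected with LiveBLAzer over 2 h.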

[7] = p53 small molecule agonists, cell-based qHTS assay with human liver microsomes: qHTS cell viability counter screen (AID 1963579); also: nearly all actives have a fitted effect of over 45% in size; also: potency is read from the fitted curve at half-maximal effect
How it was run: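 Tox21 library compounds, delivered from DMSO stocks, were tested on p53RE-bla cells together with 0.5 mg/mL human liver microsomes and 0.5 mg/mL NADPH (final) over 16 h at 37 C; CellTiter-Glo luminescence served as the cytotoxicity measure.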

[8] = p53 small molecule agonists, cell-based qHTS assay with rat liver microsomes: qHTS cell viability counter screen (AID 1963580); also: nearly all actives have a fitted effect of over 45% in size
How it was run: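 Intracellular ATP, by CellTiter-Glo luminescence, defines viability. HCT-116 p53RE-bla cells, 4,000 per well, were compound-treated in the presence of rat liver microsomes and NADPH for 16 h at 37 C.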

[9] = p53 small molecule agonists, cell-based qHTS assay: qHTS cell viability counter screen (AID 1963581); also: nearly all actives have a fitted effect of over 45% in size; also: potency is read from the fitted curve at half-maximal effect
How it was run: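 Cells: HCT-116 with p53 response element-driven beta-lactamase. Treatment: 16 h, 37 C, compounds in DMSO. Read: CellTiter-Glo luminescence after 30 min RT.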

[10] = biological target: 5-hydroxytryptamine receptor 2A (Homo sapiens) (UniProt P28223); assay: 5-hydroxytryptamine receptor 2A (HTR2A) small molecule agonists, cell-based qHTS assay (AID 1963587); also: nearly all actives have a fitted effect of over 30% in size; also: potency is read from the fitted curve at half-maximal effect
How it was run: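 Kinetic calcium-flux fluorescence (2 min, 1 sec intervals) after compound addition in agonist mode. HTR2A-CHO cells were cultured 18 h, then dye-loaded 1 h at 37 C.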

[11] = biological target: Muscarinic acetylcholine receptor M1 (Homo sapiens) (UniProt P11229); assay: Cholinergic receptor muscarinic 1 (CHRM1) small molecule antagonists, cell-based qHTS assay (AID 1963588); also: nearly all actives have a fitted effect of over 40% in size
How it was run: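 CHRM1-CHO calcium-flux assay, antagonist mode. Cells were seeded 18 h, dye-loaded 1 h at 37 C and given compound for 5 min at RT, then acetylcholine was added at 50nM. FDSS fluorescence was read 3 min; 15 concentrations, three runs.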

[12] = biological target: Muscarinic acetylcholine receptor M1 (Homo sapiens) (UniProt P11229); assay: Cholinergic receptor muscarinic 1 (CHRM1) small molecule agonists, cell-based qHTS assay (AID 1963589); also: nearly all actives have a fitted effect of over 35% in size
How it was run: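 Agonist-mode qHTS in CHO cells stably carrying human muscarinic M1. Intracellular calcium is tracked by fluorescence every second after compound transfer; each compound runs at 15 concentrations in three independent runs.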

[13] = cAMP Responsive Elements (CRE) small molecule agonists, cell-based qHTS assay (AID 1963590)
How it was run: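 Agonist mode qHTS in CRE-bla HEK 293T cells: compounds dosed from DMSO for 3 h at 37 C/5% CO2, followed by LiveBLAzer B/G FRET substrate for 2 h at room temperature.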

[14] = cAMP Responsive Elements (CRE) small molecule antagonists, cell-based qHTS assay (AID 1963591; active = well fitted inhibition curve with a large enough effect in the signal ratio in the repeat runs, not every such curve was filed as active; the % refers to the signal ratio; also: potency is read from the fitted curve at half-maximal effect)
How it was run: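 Antagonist mode: test compounds are co-incubated with the adenylyl cyclase activator NKH477 (0.25 uM final) on CRE-bla HEK293T cells for 3 h at 37 °C, followed by LiveBLAzer substrate loading.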

[15] = biological target: Beta-2 adrenergic receptor (Homo sapiens) (UniProt P07550); assay: Adrenergic beta2 receptor (ADRB2) small molecule antagonists, cell-based qHTS assay (AID 1963592); also: series mostly up to about 92 µM; nearly all actives have a fitted effect of over 50% in size
How it was run: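 Cells (CHO, stable ADRB2 overexpression) incubated 18-20hr at 37C; compounds added from DMSO; agonist mix (1nM isoproterenol, 100uM IBMX, 25uM Ro-20-1724) added; 0.5hr RT; d2-cAMP and anti-cAMP-cryptate added; 1hr RT; 665/615 nm read.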

[16] = biological target: D(2) dopamine receptor (Homo sapiens) (UniProt P14416); assay: Dopamine D2 receptor (DRD2) small molecule agonists, cell-based qHTS assay (AID 1963594); also: nearly all actives have a fitted effect of over 35% in size; also: potency is read from the fitted curve at half-maximal effect
How it was run: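 cAMP accumulation in DRD2-HEK293 cells measured by HTRF after 1 h detection; compounds added 10 min before NKH477 (200nM […]) forskolin-analogue stimulation, 30 min at room temperature, with Ro20-1724 present at 0.1 mM final.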

[17] = biological target: D(2) dopamine receptor (Homo sapiens) (UniProt P14416); assay: Dopamine D2 receptor (DRD2) small molecule antagonists, cell-based qHTS assay (AID 1963595; active = well fitted inhibition curve with a large enough effect in the signal ratio in the repeat runs, with a control signal flat; the % refers to the signal ratio)
How it was run: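 Readout: HTRF cAMP, cAMP-d2 competing with cellular cAMP for anti-cAMP cryptate, read after 1 h. Cells: DRD2-HEK293. Conditions: 0.1 mM Ro20-1724, 12 nM quinpirole, 200 nM NKH477, 30 min RT.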

[18] = p53 small molecule agonists, cell-based qHTS assay (AID 1963582; active = well fitted activation curve with a large enough effect in the signal ratio in the repeat runs, not every such curve was filed as active; the % refers to the signal ratio)
How it was run: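 Quantitative HTS in p53RE-bla cells: after a 5 h settling period, compounds delivered in DMSO were left on cells for 16 h at 37 C, and reporter induction was measured as fluorescence following 2 h substrate loading.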

[19] = biological target: 5-hydroxytryptamine receptor 2A (Homo sapiens) (UniProt P28223); assay: 5-hydroxytryptamine receptor 2A (HTR2A) small molecule antagonists, cell-based qHTS assay (AID 1963586); also: nearly all actives have a fitted effect of over 45% in size; also: potency is read from the fitted curve at half-maximal effect
How it was run: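 Antagonist-mode intracellular calcium assay: DOI (4 nM) added after 5 min compound pre-incubation at room temperature to dye-loaded HTR2A-CHO cells. Fluorescence followed for 3 min, sampled every second.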

[20] = biological target: Beta-2 adrenergic receptor (Homo sapiens) (UniProt P07550); assay: Adrenergic beta2 receptor (ADRB2) small molecule agonists, cell-based qHTS assay (AID 1963593);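 also: CHO cells stably overexpressing human ADRB2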
How it was run: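 CHO cells stably over-expressing ADRB2 were plated overnight at 37C, then dosed with compounds plus a stimulation mix containing 100uM IBMX and 25uM Ro-20-1724 for 0.5hr at room temperature. cAMP was measured by HTRF competition, 1hr.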

Measured: Potency

Beta-2 adrenergic receptor (Homo sapiens), sequence (P07550 whole entry, looked up): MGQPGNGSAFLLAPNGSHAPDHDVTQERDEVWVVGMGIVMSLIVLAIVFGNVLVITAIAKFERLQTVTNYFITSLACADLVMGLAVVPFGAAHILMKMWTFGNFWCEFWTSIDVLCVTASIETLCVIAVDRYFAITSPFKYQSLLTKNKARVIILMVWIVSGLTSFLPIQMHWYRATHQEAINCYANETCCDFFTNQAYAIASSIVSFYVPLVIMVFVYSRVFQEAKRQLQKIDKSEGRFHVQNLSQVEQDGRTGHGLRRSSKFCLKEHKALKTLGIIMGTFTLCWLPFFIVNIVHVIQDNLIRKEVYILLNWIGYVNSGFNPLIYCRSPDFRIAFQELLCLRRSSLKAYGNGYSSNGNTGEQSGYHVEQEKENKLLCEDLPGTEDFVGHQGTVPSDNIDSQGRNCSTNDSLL
Muscarinic acetylcholine receptor M1 (Homo sapiens), sequence (P11229 whole entry, looked up): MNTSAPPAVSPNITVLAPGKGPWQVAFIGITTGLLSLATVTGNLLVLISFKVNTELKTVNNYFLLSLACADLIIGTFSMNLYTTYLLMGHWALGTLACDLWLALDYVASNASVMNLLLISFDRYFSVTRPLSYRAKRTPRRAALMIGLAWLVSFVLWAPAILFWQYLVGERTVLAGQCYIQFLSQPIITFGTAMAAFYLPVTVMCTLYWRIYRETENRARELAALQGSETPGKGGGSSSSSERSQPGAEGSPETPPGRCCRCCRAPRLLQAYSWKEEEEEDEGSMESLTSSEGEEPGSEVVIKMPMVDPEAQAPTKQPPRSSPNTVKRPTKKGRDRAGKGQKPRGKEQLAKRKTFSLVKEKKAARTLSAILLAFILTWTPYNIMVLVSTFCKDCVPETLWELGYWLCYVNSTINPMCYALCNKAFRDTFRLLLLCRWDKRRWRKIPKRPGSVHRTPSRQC
5-hydroxytryptamine receptor 2A (Homo sapiens), sequence (P28223 whole entry, looked up): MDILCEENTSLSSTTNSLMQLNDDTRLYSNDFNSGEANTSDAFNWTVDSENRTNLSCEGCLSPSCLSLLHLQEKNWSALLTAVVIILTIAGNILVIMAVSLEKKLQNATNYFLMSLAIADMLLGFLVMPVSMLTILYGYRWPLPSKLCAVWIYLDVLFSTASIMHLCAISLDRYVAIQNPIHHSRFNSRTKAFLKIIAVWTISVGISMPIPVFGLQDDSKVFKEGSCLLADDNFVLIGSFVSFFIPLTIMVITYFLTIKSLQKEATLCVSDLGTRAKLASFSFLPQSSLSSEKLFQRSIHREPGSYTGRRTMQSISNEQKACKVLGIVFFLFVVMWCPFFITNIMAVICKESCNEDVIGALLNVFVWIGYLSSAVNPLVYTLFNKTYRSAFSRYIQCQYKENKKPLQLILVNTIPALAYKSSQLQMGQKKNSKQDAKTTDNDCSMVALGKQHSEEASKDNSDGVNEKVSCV
Gonadotropin-releasing hormone receptor (Homo sapiens), sequence (P30968 whole entry, looked up): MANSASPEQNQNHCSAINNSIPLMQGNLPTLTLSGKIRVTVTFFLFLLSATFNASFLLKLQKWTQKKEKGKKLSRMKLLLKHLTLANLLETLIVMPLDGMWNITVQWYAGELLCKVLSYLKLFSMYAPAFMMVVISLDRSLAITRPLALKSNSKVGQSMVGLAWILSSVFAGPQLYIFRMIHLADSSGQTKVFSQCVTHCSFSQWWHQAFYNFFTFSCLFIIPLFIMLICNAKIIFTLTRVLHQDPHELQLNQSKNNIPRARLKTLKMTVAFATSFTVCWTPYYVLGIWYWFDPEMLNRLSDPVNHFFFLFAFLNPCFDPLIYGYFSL
KiSS-1 receptor (Homo sapiens), sequence (Q969F8 whole entry, looked up): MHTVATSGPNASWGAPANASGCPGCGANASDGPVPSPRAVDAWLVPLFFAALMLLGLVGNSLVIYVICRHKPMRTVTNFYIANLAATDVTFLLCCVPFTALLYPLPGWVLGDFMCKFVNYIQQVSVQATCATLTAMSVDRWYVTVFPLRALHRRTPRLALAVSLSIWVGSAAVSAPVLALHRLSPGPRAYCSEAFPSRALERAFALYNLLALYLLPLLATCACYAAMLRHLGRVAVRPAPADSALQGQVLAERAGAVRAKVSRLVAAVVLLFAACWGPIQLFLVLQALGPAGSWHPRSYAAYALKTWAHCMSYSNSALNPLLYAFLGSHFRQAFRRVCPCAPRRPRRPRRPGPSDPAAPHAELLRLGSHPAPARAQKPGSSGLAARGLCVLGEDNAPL
D(2) dopamine receptor (Homo sapiens), sequence (P14416 whole entry, looked up): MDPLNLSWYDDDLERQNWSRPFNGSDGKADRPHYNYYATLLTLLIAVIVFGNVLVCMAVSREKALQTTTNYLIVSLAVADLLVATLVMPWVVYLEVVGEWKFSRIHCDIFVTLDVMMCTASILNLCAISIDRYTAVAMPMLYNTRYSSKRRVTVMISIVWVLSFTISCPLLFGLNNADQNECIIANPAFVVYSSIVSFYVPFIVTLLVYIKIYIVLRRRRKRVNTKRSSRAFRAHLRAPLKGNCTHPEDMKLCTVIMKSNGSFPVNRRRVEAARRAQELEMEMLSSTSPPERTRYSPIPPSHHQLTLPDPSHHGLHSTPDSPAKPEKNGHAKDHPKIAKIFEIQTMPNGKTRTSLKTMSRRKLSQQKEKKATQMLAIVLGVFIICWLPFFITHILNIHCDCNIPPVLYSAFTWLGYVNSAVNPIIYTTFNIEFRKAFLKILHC

CCOC(=O)/C=C(C)/C=C/C[C@@H](C)CCCC(C)C
active: [1] 68.6 µM
not listed: [18] | [19] | [20]
inactive: all other assays above

CC1CCCC1
inactive: [5] | [7] | [8] | [9] | [18]

O=[N+]([O-])c1ccc(Oc2ccc(C(F)(F)F)cc2[N+](=O)[O-])cc1
active: [1] 48.6 µM
not listed: [11] | [13] | [18]
inactive: all other assays above

O=[N+]([O-])c1ccc(O)c([N+](=O)[O-])c1
not listed: [13] | [14] | [19] | [20]
inactive: all other assays above

C[C@@H]1C[C@@H]([C@H](O)CC2CC(=O)NC(=O)C2)C(=O)[C@@H](C)C1
active: [14] 8.58 µM and 8.3 µM and 2.66 µM
not listed: [10] | [11] | [12] | [13] | [19] | [20]
inactive: all other assays above

C[C@]12Cc3nonc3C[C@@H]1CC[C@@H]1[C@@H]2CC[C@@]2(C)[C@H]1CC[C@]2(C)O
not listed: [10] | [13] | [14] | [15] | [20]
inactive: all other assays above

COC(=O)c1ccccc1S(=O)(=O)NC(=O)Nc1nc(C)nc(OC)n1
not listed: [8] | [14] | [20]
inactive: all other assays above

O=S1OC[C@@H]2[C@H](CO1)[C@]1(Cl)C(Cl)=C(Cl)[C@@]2(Cl)C1(Cl)Cl (stereo not given in full)
active: [1] 24.3 µM
not listed: [7] | [13] | [14] | [17] | [18] | [19] | [20]
inactive: all other assays above

Nc1ccc(N=Nc2ccccc2)cc1
active: [1] 10.9 µM
not listed: [7] | [9] | [13] | [14] | [15] | [16] | [20]
inactive: all other assays above

C[C@]12C/C(=C/O)C(=O)C[C@@H]1CC[C@@H]1[C@@H]2CC[C@@]2(C)[C@H]1CC[C@]2(C)O
active: [1] 27.6 µM and 6.68 µM | [9] 36.7 µM
inactive: [2] | [3] | [4] | [5] | [8] | [15] | [16] | [17]
36.7 µM (active) and inactive: [7]

Oc1cc(Cl)c(Cl)c(Cl)c1
active: [1] 65 µM
not listed: [7] | [13] | [17] | [18] | [20]
inactive: all other assays above

Cc1cc(C(C)(C)c2cc(C)c(O)c(C)c2)cc(C)c1O
inactive: [1] | [3] | [4] | [5] | [6] | [11] | [20] | [16]
active: [2] 33.5 µM | [10] 23.7 µM

OC(c1ccc(F)cc1)(c1cncnc1)c1ccccc1Cl (stereo not given)
not listed: [6]
inactive: all other assays above

CC(C)(c1ccccc1)c1ccc(O)cc1
45.4 µM (active) and inactive: [7]
33.2 µM (active) and inactive: [19]
54.5 µM (active) and inactive: [10]
not listed: [9] | [11] | [13] | [14] | [17]
inactive: all other assays above

CCCOC(=O)Cc1ccc(OCC(=O)N(CC)CC)c(OC)c1
active: [16] 0.282 µM
not listed: [7] | [19] | [20]
inactive: all other assays above

Cc1c(COC(=O)[C@@H]2[C@H](/C=C(\Cl)C(F)(F)F)C2(C)C)cccc1-c1ccccc1
38 µM (active) and inactive: [10]
active: [1] 53.2 µM and 27.2 µM
not listed: [9] | [11] | [13] | [18]
inactive: all other assays above

CC[C@@H](CO)NC(=O)[C@@H]1C=C2c3cccc4c3c(cn4C)C[C@H]2N(C)C1
inactive: [1] | [2] | [3] | [4] | [5] | [6] | [7] | [9] | [13] | [14]
